# Data taken from PubChem BioAssay (EPA / NIEHS).
# Records with an inconclusive call do not appear. The source made the active and inactive calls. Rule for the calls, unless noted: active = hit-call score of the fitted dose curve at least 0.9, where 1 is the maximum; inconclusive = response in the unintended direction; inactive = score below 0.9.
# Experiments:
# [1] = ATG_TAL_CIS: Attagene CIS-FACTORIAL HepG2 Assay for human TAL Basal Promoter (AID 2282966; active = hit-call score of the fitted dose curve at least 0.9, where 1 is the maximum; inactive = score below 0.9;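 note: background control endpoint measuring basal TAL promoter reporter mRNA not a specific factor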); conditions: HepG2 Attagene cis-factorial TAL promoter reporter; actives raise or lower the signal
# Summary of the method: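 HepG2 cells were transiently transfected with promoter-driven multiplexed reporter units and dosed for 24 h. Reporter mRNA was measured by RT-PCR with capillary electrophoresis fluorescence; bidirectional fits used DMSO as baseline, serving as a background control.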
# [2] = ATG_TGFb_CIS: Attagene CIS-FACTORIAL HepG2 Assay for human Transforming Growth Factor (TGF) (AID 2282967; active = hit-call score of the fitted dose curve at least 0.9, where 1 is the maximum; inactive = score below 0.9); conditions: HepG2 Attagene CIS TGFb reporter, mRNA transcription; actives raise or lower the signal
# Summary of the method: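 Transient MRTU transfection of HepG2 (FuGene 6). Dose 24 h. TriZol RNA, oligo(dT) RT, PCR, 6-FAM primer extension, HpaI cut, CE. Bidirectional fit, DMSO = baseline.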
# [3] = ATG_VDRE_CIS: Attagene CIS-FACTORIAL HepG2 Assay for human Vitamin D Receptor Element (VDRE) (AID 2282968; active = hit-call score of the fitted dose curve at least 0.9, where 1 is the maximum; inactive = score below 0.9); conditions: HepG2 VDRE cis-reporter transcription, actives raise or lower the signal
# Summary of the method: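 Transiently transfected HepG2 cells carrying cis-regulated reporter transcription units were exposed for 24 h. Reporter mRNA was measured by RT-PCR with fluorescent labelling and capillary electrophoresis, and fitted in both directions against DMSO.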
# [4] = molecular target: Nuclear receptor subfamily 1 group I member 3 (Homo sapiens) (UniProt Q14994); assay: ATG_CAR_TRANS: Attagene TRANS-FACTORIAL HepG2 Assay for human Constitutive Androstane Receptor (CAR) (AID 2282969); conditions: HepG2 Attagene TRANS-FACTORIAL CAR reporter;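 note: activators raise reporter mRNA above DMSO so AC50 marks induction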
# Chain of Nuclear receptor subfamily 1 group I member 3 (Homo sapiens) (Q14994 whole entry, looked up, the tested form may be a part): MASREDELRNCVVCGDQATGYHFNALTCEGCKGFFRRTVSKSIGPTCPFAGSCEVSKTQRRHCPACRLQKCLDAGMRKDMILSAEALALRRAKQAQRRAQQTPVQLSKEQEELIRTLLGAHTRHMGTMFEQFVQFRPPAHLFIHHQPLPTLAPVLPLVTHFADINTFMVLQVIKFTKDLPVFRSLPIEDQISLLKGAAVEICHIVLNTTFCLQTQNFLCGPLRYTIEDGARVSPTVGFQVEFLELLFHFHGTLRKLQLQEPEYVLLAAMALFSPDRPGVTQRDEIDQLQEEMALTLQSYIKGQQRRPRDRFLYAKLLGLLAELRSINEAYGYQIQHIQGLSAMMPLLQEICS
# Summary of the method: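 HepG2 cells transiently transfected with GAL4-UAS reporter units; TRANS format reads activity of exogenous chimeric NR-Gal4 protein. After 24 h dosing, reporter mRNA quantified by RT-PCR, 6-FAM labelling and capillary electrophoresis; gain of signal fitted against DMSO.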
# [5] = molecular target: X-box-binding protein 1 (Homo sapiens) (UniProt P17861); assay: ATG_Xbp1_CIS: Attagene CIS-FACTORIAL HepG2 Assay for human X-box Binding Protein 1 (XBP1) (AID 2282972; active = hit-call score of the fitted dose curve at least 0.9, where 1 is the maximum; inactive = score below 0.9); conditions: HepG2 XBP1 cis-element reporter, Attagene multiplex; actives raise or lower the signal
# Chain of X-box-binding protein 1 (Homo sapiens) (P17861 whole entry, looked up): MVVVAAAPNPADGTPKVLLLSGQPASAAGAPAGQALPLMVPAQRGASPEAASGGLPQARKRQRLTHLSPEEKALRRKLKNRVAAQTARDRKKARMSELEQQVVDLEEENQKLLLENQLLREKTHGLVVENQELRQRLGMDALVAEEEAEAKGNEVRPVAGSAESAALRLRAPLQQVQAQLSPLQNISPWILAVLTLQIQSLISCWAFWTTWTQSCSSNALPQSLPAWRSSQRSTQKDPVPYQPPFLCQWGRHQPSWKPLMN
# Summary of the method: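 HepG2 cells transiently transfected with multiple cis-element reporter units report endogenous TF activity; 24 h exposure, then reporter mRNA measured by RT-PCR, 6-FAM labelling, HpaI digestion and capillary electrophoresis. Bidirectional fitting versus DMSO.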
# [6] = ATG_Hpa5_TRANS: Attagene TRANS-FACTORIAL HepG2 Assay for human GAL4-Hpa5 Hepatocyte Transcription Factor Basal Promoter (AID 2282975); conditions: HepG2 Attagene GAL4-Hpa5 transcription reporter;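 note: hits are increases in reporter mRNA over DMSO baseline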
# Summary of the method: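 Basal-promoter GAL4 background control within the HepG2 trans-factorial panel of transiently transfected reporter units. Reporter mRNA is measured 24 h after dosing by RT-PCR and capillary electrophoresis, fitted for gain of signal versus DMSO.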
# [7] = molecular target: Oxysterols receptor LXR-alpha (Homo sapiens) (UniProt Q13133); assay: ATG_LXRa_TRANS: Attagene TRANS-FACTORIAL HepG2 Assay for human Liver X Receptor alpha (LXRa) (AID 2282980); conditions: HepG2 Attagene TRANS reporter, LXRa transactivation
# Chain of Oxysterols receptor LXR-alpha (Homo sapiens) (Q13133 whole entry, looked up, the tested form may be a part): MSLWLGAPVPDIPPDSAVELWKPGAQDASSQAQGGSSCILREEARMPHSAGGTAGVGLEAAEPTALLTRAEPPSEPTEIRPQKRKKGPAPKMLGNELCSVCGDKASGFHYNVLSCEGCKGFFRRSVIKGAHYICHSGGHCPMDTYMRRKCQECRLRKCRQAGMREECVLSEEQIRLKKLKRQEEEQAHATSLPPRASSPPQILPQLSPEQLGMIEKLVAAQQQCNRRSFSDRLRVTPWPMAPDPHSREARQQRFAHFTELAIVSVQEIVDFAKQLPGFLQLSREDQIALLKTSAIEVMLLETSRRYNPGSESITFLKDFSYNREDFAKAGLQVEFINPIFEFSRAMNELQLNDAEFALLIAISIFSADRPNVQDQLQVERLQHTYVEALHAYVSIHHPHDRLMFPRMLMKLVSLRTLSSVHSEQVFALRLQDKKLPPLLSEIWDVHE
# Summary of the method: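 HepG2 cells were transiently transfected with multiplexed reporter units driven by chimeric LXRa–GAL4 fusion proteins, then dosed for 24 h. Reporter mRNA was quantified by RT-PCR, fluorescent labelling and capillary electrophoresis; gain of signal fitted against DMSO baseline.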
# [8] = ATG_M_06_TRANS: Attagene TRANS-FACTORIAL HepG2 Assay for M06 Transcription Factor (Internal Marker) (AID 2282983); conditions: HepG2 Attagene TRANS M06 internal marker reporter;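 note: reporter transcript level by RT-PCR then capillary electrophoresis fluorescence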
# Summary of the method: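 HepG2 cells transiently transfected with multiplexed GAL4-UAS reporter transcription units; after 24 h compound exposure, reporter mRNA measured by RT-PCR, FAM-labelled primer extension, HpaI digestion and capillary electrophoresis. Gain-of-signal fitted versus DMSO baseline; background control readout.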
# [9] = ATG_M_32_TRANS: Attagene TRANS-FACTORIAL HepG2 Assay for M32 Transcription Factor (Internal Marker) (AID 2282984); conditions: HepG2 Attagene TRANS M32 internal marker reporter
# Summary of the method: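 HepG2 cells transiently transfected with GAL4-UAS reporter units, dosed for 24 hours. Reporter mRNA quantified by RT-PCR, 6-FAM labelling, HpaI digestion and capillary electrophoresis; internal-marker signal fitted upward relative to DMSO.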
# [10] = molecular target: Nuclear receptor subfamily 4 group A member 2 (Homo sapiens) (UniProt P43354); assay: ATG_NURR1_TRANS: Attagene TRANS-FACTORIAL HepG2 Assay for human Nuclear Receptor Related Protein 1 (NURR1) (AID 2282985); conditions: HepG2 Attagene TRANS reporter, mRNA readout
# Chain of Nuclear receptor subfamily 4 group A member 2 (Homo sapiens) (P43354 whole entry, looked up, the tested form may be a part): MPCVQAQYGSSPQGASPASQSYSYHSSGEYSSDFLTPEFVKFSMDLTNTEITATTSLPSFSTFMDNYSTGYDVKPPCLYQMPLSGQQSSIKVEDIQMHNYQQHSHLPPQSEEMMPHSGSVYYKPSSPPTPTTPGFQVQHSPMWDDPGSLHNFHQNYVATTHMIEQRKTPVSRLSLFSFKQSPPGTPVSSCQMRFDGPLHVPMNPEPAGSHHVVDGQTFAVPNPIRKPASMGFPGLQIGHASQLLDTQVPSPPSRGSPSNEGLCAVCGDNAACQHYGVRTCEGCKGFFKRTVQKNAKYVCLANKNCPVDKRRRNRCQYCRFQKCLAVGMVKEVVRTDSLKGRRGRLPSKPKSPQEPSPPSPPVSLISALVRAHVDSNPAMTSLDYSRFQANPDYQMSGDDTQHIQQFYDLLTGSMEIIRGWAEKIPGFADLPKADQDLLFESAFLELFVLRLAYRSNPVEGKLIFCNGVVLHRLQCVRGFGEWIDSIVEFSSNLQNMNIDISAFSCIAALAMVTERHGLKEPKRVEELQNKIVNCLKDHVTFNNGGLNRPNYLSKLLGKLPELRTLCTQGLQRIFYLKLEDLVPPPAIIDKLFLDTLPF
# Summary of the method: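 HepG2 cells transiently transfected with NURR1-Gal4 chimera and GAL4-UAS reporter units; after 24 hr compound exposure, reporter mRNA quantified by RT-PCR and capillary electrophoresis; gain of signal fitted against DMSO.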
# [11] = molecular target: Transcriptional activator Myb (Homo sapiens) (UniProt P10242); assay: ATG_Myb_CIS: Attagene CIS-FACTORIAL HepG2 Assay for human Myeloblastosis (Myb) Proto-Oncogene Transcription Factor (AID 2282986; active = hit-call score of the fitted dose curve at least 0.9, where 1 is the maximum; inactive = score below 0.9); conditions: HepG2 Attagene CIS-FACTORIAL Myb reporter transcription; actives raise or lower the signal
# Chain of Transcriptional activator Myb (Homo sapiens) (P10242 whole entry, looked up): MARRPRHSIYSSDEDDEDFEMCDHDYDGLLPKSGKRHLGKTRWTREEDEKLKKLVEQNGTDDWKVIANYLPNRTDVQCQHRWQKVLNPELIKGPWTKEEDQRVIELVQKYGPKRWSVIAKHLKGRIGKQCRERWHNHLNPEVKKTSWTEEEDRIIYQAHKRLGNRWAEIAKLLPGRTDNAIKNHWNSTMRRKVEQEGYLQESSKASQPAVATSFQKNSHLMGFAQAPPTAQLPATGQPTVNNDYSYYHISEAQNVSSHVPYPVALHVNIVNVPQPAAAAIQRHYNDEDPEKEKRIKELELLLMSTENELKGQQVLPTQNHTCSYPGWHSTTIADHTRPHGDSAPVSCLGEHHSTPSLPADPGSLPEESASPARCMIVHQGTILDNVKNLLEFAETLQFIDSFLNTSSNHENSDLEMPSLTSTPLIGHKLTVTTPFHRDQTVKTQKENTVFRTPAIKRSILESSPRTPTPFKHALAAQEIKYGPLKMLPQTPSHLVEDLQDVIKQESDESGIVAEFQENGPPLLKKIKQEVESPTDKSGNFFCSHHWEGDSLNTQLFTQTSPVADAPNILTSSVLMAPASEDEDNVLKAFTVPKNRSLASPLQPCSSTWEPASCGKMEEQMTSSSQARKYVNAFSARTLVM
# Summary of the method: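 After 24 h of compound dosing, total RNA from transfected HepG2 cells is reverse-transcribed and the reporter sequences amplified, labeled and separated by capillary electrophoresis. Values come from bidirectional fitting against DMSO.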
# [12] = molecular target: Oxysterols receptor LXR-beta (Homo sapiens) (UniProt P55055); assay: ATG_LXRb_TRANS: Attagene TRANS-FACTORIAL HepG2 Assay for human Liver X Receptor beta (LXRb) (AID 2282981); conditions: HepG2 Attagene TRANS GAL4-LXRb reporter, mRNA
# Chain of Oxysterols receptor LXR-beta (Homo sapiens) (P55055 whole entry, looked up, the tested form may be a part): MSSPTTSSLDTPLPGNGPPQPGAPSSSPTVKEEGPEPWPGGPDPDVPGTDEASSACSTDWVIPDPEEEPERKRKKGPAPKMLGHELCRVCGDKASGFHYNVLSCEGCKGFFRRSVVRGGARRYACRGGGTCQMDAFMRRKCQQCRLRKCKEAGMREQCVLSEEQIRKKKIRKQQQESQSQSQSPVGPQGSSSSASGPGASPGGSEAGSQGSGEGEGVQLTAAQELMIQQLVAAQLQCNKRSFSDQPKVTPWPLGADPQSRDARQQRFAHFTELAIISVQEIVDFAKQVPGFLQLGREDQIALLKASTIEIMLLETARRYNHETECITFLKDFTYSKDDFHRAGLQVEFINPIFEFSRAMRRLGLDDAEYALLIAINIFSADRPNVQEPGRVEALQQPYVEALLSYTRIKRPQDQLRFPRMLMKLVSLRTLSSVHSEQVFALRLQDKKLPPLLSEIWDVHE
# Summary of the method: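 HepG2 cells transiently transfected with GAL4-UAS reporter units for chimeric NR-Gal4 proteins, dosed for 24 h. Reporter transcripts measured by RT-PCR and capillary electrophoresis; gain-of-signal fitting relative to DMSO.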
# [13] = molecular target: Steroid hormone receptor ERR1 (Homo sapiens) (UniProt P11474); assay: ATG_ERRa_TRANS: Attagene TRANS-FACTORIAL HepG2 Assay for human Estrogen-Related Receptor alpha (ERRa) (AID 2282971); conditions: HepG2 Attagene TRANS reporter, ERRa transactivation
# Chain of Steroid hormone receptor ERR1 (Homo sapiens) (P11474 whole entry, looked up, the tested form may be a part): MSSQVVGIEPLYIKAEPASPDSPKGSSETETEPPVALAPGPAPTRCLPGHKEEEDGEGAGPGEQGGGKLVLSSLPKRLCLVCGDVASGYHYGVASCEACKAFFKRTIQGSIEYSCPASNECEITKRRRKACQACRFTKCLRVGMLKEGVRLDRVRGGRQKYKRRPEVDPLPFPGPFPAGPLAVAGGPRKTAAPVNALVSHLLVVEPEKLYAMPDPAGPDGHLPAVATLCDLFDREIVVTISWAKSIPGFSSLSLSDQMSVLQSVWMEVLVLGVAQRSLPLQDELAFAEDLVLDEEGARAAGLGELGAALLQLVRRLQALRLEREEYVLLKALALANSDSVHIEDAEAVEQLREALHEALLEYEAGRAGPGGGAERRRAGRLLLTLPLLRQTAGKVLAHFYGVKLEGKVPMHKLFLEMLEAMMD
# Summary of the method: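 HepG2 cells transiently transfected with multiplexed GAL4-UAS reporter units reading chimeric ERRa-Gal4 activity; 24 h compound exposure. Reporter mRNA measured by RT-PCR, 6-FAM labelling, HpaI digest and capillary electrophoresis; gain of signal fitted versus DMSO baseline.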
# [14] = molecular target: Estrogen-related receptor gamma (Homo sapiens) (UniProt P62508); assay: ATG_ERRg_TRANS: Attagene TRANS-FACTORIAL HepG2 Assay for human Estrogen-Related Receptor gamma (ERRg) (AID 2282977); conditions: HepG2 Attagene TRANS reporter, ERRg transactivation;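 note: hits increase reporter signal over DMSO so potencies reflect activators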
# Chain of Estrogen-related receptor gamma (Homo sapiens) (P62508 whole entry, looked up, the tested form may be a part): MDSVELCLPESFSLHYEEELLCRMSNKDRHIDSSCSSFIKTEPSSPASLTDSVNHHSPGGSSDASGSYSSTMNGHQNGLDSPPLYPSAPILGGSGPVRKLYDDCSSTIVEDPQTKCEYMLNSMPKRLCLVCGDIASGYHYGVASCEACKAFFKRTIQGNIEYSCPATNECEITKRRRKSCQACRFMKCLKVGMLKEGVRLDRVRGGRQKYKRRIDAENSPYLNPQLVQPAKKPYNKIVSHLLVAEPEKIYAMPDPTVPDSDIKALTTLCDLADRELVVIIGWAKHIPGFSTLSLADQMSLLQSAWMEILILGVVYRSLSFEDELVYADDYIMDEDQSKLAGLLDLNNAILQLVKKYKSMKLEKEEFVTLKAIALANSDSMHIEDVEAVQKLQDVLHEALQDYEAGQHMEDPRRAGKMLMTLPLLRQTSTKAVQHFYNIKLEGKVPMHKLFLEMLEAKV
# Summary of the method: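 HepG2 cells transiently transfected with multiplexed GAL4-UAS reporter units driven by chimeric NR-Gal4 proteins; 24 h exposure. Reporter mRNA quantified by RT-PCR, fluorescent labelling, HpaI digestion and capillary electrophoresis; gain of signal vs DMSO.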
# [15] = molecular target: Glucocorticoid receptor (Homo sapiens) (UniProt P04150); assay: ATG_GR_TRANS: Attagene TRANS-FACTORIAL HepG2 Assay for human Glucocorticoid Receptor (GR) (AID 2282978); conditions: HepG2 Attagene TRANS GR reporter, mRNA transcription;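 note: activators score as hits since higher reporter transcript over DMSO is fitted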
# Chain of Glucocorticoid receptor (Homo sapiens) (P04150 whole entry, looked up): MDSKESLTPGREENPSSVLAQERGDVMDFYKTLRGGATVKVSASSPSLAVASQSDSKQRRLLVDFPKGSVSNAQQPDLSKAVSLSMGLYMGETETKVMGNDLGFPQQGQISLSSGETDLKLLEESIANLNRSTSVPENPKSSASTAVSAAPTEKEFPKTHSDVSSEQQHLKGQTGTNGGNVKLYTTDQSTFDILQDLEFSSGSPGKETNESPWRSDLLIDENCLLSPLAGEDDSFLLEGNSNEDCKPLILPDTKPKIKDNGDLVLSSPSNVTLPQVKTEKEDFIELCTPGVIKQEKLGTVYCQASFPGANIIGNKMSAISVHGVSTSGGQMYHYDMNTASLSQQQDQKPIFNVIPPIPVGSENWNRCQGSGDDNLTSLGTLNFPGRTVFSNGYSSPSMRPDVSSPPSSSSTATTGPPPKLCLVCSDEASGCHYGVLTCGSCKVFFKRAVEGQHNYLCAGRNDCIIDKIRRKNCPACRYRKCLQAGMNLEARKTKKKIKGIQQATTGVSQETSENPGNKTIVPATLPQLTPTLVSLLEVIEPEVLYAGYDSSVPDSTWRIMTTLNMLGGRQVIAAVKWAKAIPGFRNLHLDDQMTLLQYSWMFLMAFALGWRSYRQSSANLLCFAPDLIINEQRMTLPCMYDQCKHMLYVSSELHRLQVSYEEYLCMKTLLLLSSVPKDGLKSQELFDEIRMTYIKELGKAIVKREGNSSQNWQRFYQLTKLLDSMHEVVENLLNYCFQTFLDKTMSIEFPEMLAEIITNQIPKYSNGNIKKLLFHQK
# Summary of the method: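 After 24 h incubation with test chemical, transfected HepG2 cells were lysed for RNA; reporter cDNA was amplified, FAM-labelled, HpaI-digested and sized on a capillary analyser. Signal gain relative to DMSO was scored.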
# [16] = molecular target: Estrogen receptor (Homo sapiens) (UniProt P03372); assay: ATG_ERa_TRANS: Attagene TRANS-FACTORIAL HepG2 Assay for human Estrogen Receptor alpha (ERa) (AID 2282970); conditions: HepG2 Attagene TRANS ERa GAL4 reporter, mRNA
# Summary of the method: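 HepG2 cells transiently transfected with multiplexed GAL4-UAS reporter units; ERa activity read via exogenous chimeric NR-Gal4 protein. After 24 hour compound exposure, reporter mRNA measured by RT-PCR with 6-FAM labelling and capillary electrophoresis; gain-of-signal fitted relative to DMSO.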
# [17] = molecular target: Bile acid receptor (Homo sapiens) (UniProt Q96RI1); assay: ATG_FXR_TRANS: Attagene TRANS-FACTORIAL HepG2 Assay for Farnesoid X Receptor (FXR) (AID 2282979); conditions: HepG2 Attagene TRANS FXR-GAL4 reporter transcription;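 note: hits raise reporter mRNA above DMSO so AC50 marks FXR activation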
# Chain of Bile acid receptor (Homo sapiens) (Q96RI1 whole entry, looked up, the tested form may be a part): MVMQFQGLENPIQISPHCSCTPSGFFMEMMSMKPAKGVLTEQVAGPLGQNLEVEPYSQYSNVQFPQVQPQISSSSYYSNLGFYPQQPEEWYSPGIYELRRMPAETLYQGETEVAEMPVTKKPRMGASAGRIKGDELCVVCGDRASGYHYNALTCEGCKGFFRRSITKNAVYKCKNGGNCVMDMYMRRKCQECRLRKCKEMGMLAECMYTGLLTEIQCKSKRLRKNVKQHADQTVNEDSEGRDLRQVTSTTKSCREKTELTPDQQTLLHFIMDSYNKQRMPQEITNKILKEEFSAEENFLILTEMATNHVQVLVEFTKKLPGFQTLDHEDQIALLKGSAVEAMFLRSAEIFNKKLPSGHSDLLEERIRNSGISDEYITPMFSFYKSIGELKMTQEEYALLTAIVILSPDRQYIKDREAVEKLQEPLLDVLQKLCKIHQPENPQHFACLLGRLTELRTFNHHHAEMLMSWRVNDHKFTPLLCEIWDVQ
# Summary of the method: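 HepG2 cells transiently transfected with reporter constructs in which a chimeric FXR-GAL4 protein drives a GAL4-UAS reporter; 24 h compound exposure. Reporter mRNA measured by RT-PCR, FAM labelling, HpaI digestion and capillary electrophoresis; gain-of-signal versus DMSO.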
smiles,measurement,setting,value
C#CC(C)(C)NC(=O)c1cc(Cl)cc(Cl)c1,outcome,[1],inactive
same,outcome,[2],inactive
same,AC50,[3],29.3 µM (active)
same,outcome,[4],inactive
same,outcome,[5],inactive
same,outcome,[6],inactive
same,outcome,[7],inactive
same,outcome,[8],inactive
same,outcome,[9],inactive
same,outcome,[10],inactive
same,outcome,[11],inactive
CC(C)N(C(=O)SCC(Cl)=C(Cl)Cl)C(C)C,outcome,[1],inactive
same,outcome,[2],inactive
same,AC50,[3],29.1 µM (active)
same,outcome,[4],inactive
same,outcome,[5],inactive
same,outcome,[6],inactive
same,AC50,[7],29.1 µM (active)
same,AC50,[12],20.1 µM (active)
same,outcome,[8],inactive
same,outcome,[9],inactive
same,outcome,[10],inactive
same,outcome,[11],inactive
CCCCN(CC)c1c([N+](=O)[O-])cc(C(F)(F)F)cc1[N+](=O)[O-],outcome,[1],inactive
same,outcome,[2],inactive
same,AC50,[3],13.3 µM (active)
same,outcome,[4],inactive
same,outcome,[13],inactive
same,outcome,[5],inactive
same,outcome,[6],inactive
same,outcome,[14],inactive
same,outcome,[15],inactive
same,outcome,[7],inactive
same,outcome,[8],inactive
same,outcome,[9],inactive
same,outcome,[10],inactive
same,outcome,[11],inactive
COc1cc(OC)nc(Sc2cccc(Cl)c2C(=O)O)n1,outcome,[1],inactive
same,outcome,[2],inactive
same,outcome,[3],inactive
same,outcome,[4],inactive
same,outcome,[13],inactive
same,outcome,[5],inactive
same,outcome,[14],inactive
same,outcome,[15],inactive
same,outcome,[7],inactive
same,outcome,[12],inactive
same,outcome,[8],inactive
same,outcome,[9],inactive
same,outcome,[10],inactive
same,outcome,[11],inactive
CON=C(C(=O)OC)c1ccccc1CON=C(C)c1cccc(C(F)(F)F)c1,AC50,[1],13 µM (active)
same,outcome,[2],inactive
same,AC50,[3],11.1 µM (active)
same,outcome,[4],inactive
same,outcome,[5],inactive
same,outcome,[6],inactive
same,outcome,[7],inactive
same,outcome,[9],inactive
same,outcome,[11],inactive
CSc1nc(NC(C)C)nc(NC(C)C)n1,outcome,[1],inactive
same,outcome,[2],inactive
same,AC50,[3],10.3 µM (active)
same,outcome,[4],inactive
same,outcome,[16],inactive
same,outcome,[13],inactive
same,outcome,[5],inactive
same,outcome,[6],inactive
same,outcome,[7],inactive
same,outcome,[12],inactive
same,outcome,[9],inactive
same,outcome,[10],inactive
same,outcome,[11],inactive
CCc1cccc(C)c1N(C(=O)CCl)C(C)COC (stereo unspecified),outcome,[1],inactive
same,outcome,[2],inactive
same,AC50,[3],9.18 µM (active)
same,outcome,[4],inactive
same,outcome,[5],inactive
same,outcome,[14],inactive
same,outcome,[8],inactive
same,outcome,[9],inactive
same,outcome,[11],inactive
COP(=O)(OC)C(O)C(Cl)(Cl)Cl (stereo unspecified),outcome,[1],inactive
same,outcome,[2],inactive
same,AC50,[3],50 µM (active)
same,outcome,[4],inactive
same,outcome,[13],inactive
same,AC50,[5],39.7 µM (active)
same,outcome,[6],inactive
same,outcome,[14],inactive
same,outcome,[15],inactive
same,outcome,[17],inactive
same,outcome,[7],inactive
same,AC50,[12],92.4 µM (active)
same,outcome,[9],inactive
same,outcome,[11],inactive
